The values below come from PubChem BioAssay (NCI).

Test [1] can be described thus: NCI Yeast Anticancer Drug Screen. Data for the rad50 strain (AID 155).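 Also: 0% = growth of vehicle-only cultures of the same strain.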 Conditions: S. cerevisiae rad50 strain growth inhibition; at 50.0 µM; stronger effect = higher value. Put shortly:
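Readout: growth inhibition relative to vehicle-treated cultures. Compound exposure was carried out in a genetically defined yeast strain deficient in DNA damage repair.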

A short description of test [2]: NCI Yeast Anticancer Drug Screen. Data for the mec2-1 strain (AID 157). The note with it: S. cerevisiae mec2-1 strain, at 50.0 µM, stronger effect = higher value. Put shortly: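 Readout is yeast growth inhibition, normalised to vehicle-treated controls, in the mec2-1 strain exposed to compound.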
Test [3] in a line: NCI Yeast Anticancer Drug Screen. Data for the sgs1 mgt1 strain (AID 161).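 Also: 0% = growth of cultures given vehicle only.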 The note with it: S. cerevisiae sgs1 mgt1 strain, at 50.0 µM, stronger effect = higher value. Put shortly:
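Yeast cells carrying a defined DNA-repair defect were exposed to test compounds. Growth inhibition was measured relative to vehicle-treated controls.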

Test [4] in a line: NCI Yeast Anticancer Drug Screen. Data for the cln2 rad14 strain (AID 165).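 Also: 0% = growth equal to vehicle treated cultures.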 Conditions: S. cerevisiae cln2 rad14 strain, at 50.0 µM, stronger effect = higher value. The gist of the method: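 Relative to vehicle controls, growth inhibition of compound-treated cln2 rad14 yeast was recorded.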
The nature of test [5]: NCI Yeast Anticancer Drug Screen. Data for the bub3 strain (AID 167). The note with it: S. cerevisiae bub3 mutant strain, at 50.0 µM, stronger effect = higher value. Put shortly:
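Readout: yeast growth inhibition, expressed relative to vehicle-only wells. The test organism is a mutant strain from a panel with lesions in DNA repair or checkpoint genes.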

Test [6] is described as follows: NCI Yeast Anticancer Drug Screen. Data for the mlh1 rad18 strain (AID 175). The note with it: S. cerevisiae mlh1 rad18 strain growth inhibition; at 50.0 µM; stronger effect = higher value. The gist of the method:
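Test agents were incubated with a yeast strain of defined genotype (DNA damage repair defect). Inhibition of growth was derived by comparison with vehicle-exposed cultures.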

Each structure is given as a SMILES string. About 79,000 compounds went through this panel and 15% of them were active in at least one assay; those are over-represented in the sample as a whole. Unmarked numbers belong to inactive results. The source made the active and inactive calls. Rule as the data show it: active = growth inhibition above about 70%; inactive = the rest.

Take `COCCOC(=O)c1ccc(C(N)=NC2CCCCC2)cc1`: the growth inhibition is -1.2% in test [1]; 4.25% in test [2]; 3.9% in test [3]; 0.95% in test [4]; 8.65% in test [5]; -0.7% in test [6].

For the compound `O=C1CC2(C(=O)N1CN1CCOCC1)c1ccccc1-c1ccccc12`, the growth inhibition in test [1] was -7.55%; in test [2] it was -4.5%; in test [3], 15.6%; in test [4] it was 3.7%; in test [5], 4.05%; in test [6], -11.1%.

Take `C/C=C/CNc1ccc(C)cc1`: the growth inhibition in test [1] is 30.5%; in test [2], 20.9%; in test [3], 25.7%; in test [4], 28.4%; in test [5], 2.2%; in test [6] it was 22.8%.

As for `COc1ccc(C(CN)c2ccc(N)cc2)cc1` (stereo unspecified), the growth inhibition was 8.8% in test [1]; 10.7% in test [2]; 1.6% in test [3]; 2.9% in test [4]; -13.4% in test [5]; -5.05% in test [6].

In the case of `C[CH2][Sn]([CH2]C)([n]1c2ccccc2c2c(C)c3cnccc3c(C)c21)[n]1c2ccccc2c2c(C)c3cnccc3c(C)c21`, the growth inhibition in test [1] was 72.2% (active); in test [2], 14.7%; in test [3] it was 25.5%; in test [4] it was 44.5%; in test [5], 25.6%; in test [6] it was 71.3% (active).

As to `N#Cc1c(-c2ccccc2)cc(-c2ccccc2)n(C2OCC(O)C(O)C2O)c1=S` (stereo unspecified), the growth inhibition in test [1] was 5.1%; in test [2] it was 30.6%; in test [3], 31.5%; in test [4], -7.45%; in test [5], 3.15%; in test [6] it was -0.05%.

Regarding `O=C(COC(=O)c1ccccc1Br)c1ccc(-c2ccccc2)cc1`, the growth inhibition is 33.6% in test [1]; 20.8% in test [2]; 31.6% in test [3]; 31.4% in test [4]; 0.7% in test [5]; 23.2% in test [6].

With `Cc1sc2c(c1C)/C(=N\O)c1cccn1-2`, the growth inhibition in test [1] was -0.05%; in test [2] it was -3.4%; in test [3], 34%; in test [4], 26%; in test [5], 14.4%; in test [6], -11.6%.

As to `Cc1cccc2c3c(ccc12)C(=O)OC3=O`, the growth inhibition in test [1] is -0.3%; in test [2], -2.85%; in test [3], 4.1%; in test [4], -22.3%; in test [5], -6.5%; in test [6] it was 4.25%.

Turning to `c1ccc(-c2nnc3nn4c(-c5ccccc5)cnnc4c3c2-c2ccccc2)cc1`, the growth inhibition is -0.05% in test [1]; -10.3% in test [2]; -14.8% in test [3]; 1.4% in test [4]; -6.05% in test [5]; 1.5% in test [6].

Turning to `O=C(Nc1ccc(Br)cc1)Nc1ccc(Br)cc1`, the growth inhibition was -23.3% in test [1]; 8.15% in test [2]; 15.3% in test [3]; -36.4% in test [4]; 31.9% in test [5]; 6.25% in test [6].

For the compound `Cc1nn(C)c(NC(=O)c2ccccc2O)c1SC#N`, the growth inhibition in test [1] was 43.3%; in test [2] it was -5.35%; in test [3], 16.7%; in test [4], 28.2%; in test [5], 35.2%; in test [6] it was 10.4%.

Consider `N/C(=N\O)c1c(Br)n(C2OC(CO)C(O)C2O)c2ncnc(N)c12` (stereo unspecified), for which the growth inhibition in test [1] is 12.1%; in test [2], 11.7%; in test [3], 4.7%; in test [4] it was 10.8%; in test [5], -2.05%; in test [6] it was 1.75%.

For the compound `Cc1cc(N=[N+]=[N-])c2cc3c(cc2n1)OCO3`, the growth inhibition was -32.2% in test [1]; -7.5% in test [2]; -0.4% in test [3]; -39% in test [4]; 5.65% in test [5]; 14% in test [6].

Regarding `Cc1ccc2nc(NC(=O)OCc3ccccc3)sc2c1`, the growth inhibition is 4.1% in test [1]; 20.1% in test [2]; -11.8% in test [3]; 6.95% in test [4]; 8.6% in test [5]; 9.65% in test [6].

Turning to `Cc1ccc(S(=O)(=O)N(C)c2cc(Cl)c(I)cc2Cl)cc1`, the growth inhibition in test [1] was 38.9%; in test [2], -5.05%; in test [3], 8.9%; in test [4], 0.25%; in test [5], 25.1%; in test [6] it was 5.2%.

`CCN(CC)C(=O)Cn1c2c(c3ccccc31)CCCC2`: the growth inhibition was 33.4% in test [1]; -30.4% in test [2]; 2.2% in test [3]; 1.15% in test [4]; -2.6% in test [5]; -11.9% in test [6].

Turning to `O/N=C1/CCCCCC1NO` (stereo unspecified), the growth inhibition in test [1] is -23.8%; in test [2], -24.1%; in test [3], -22.7%; in test [4], 15.4%; in test [5] it was -18.1%; in test [6] it was -13.1%.

For `CC1(O)OC(=O)c2ccc3ccccc3c21` (stereo unspecified), the growth inhibition in test [1] was -11.4%; in test [2], -19.9%; in test [3] it was -9.35%; in test [4], 14.9%; in test [5] it was -20.8%; in test [6] it was 11%.

As for `Cc1ccc(S(=O)(=O)NC(=O)NC23CC4CC(CC(F)(C4)C2)C3)cc1`, the growth inhibition in test [1] was 37.9%; in test [2] it was 21.4%; in test [3] it was -13.6%; in test [4], 9.5%; in test [5], 13.8%; in test [6] it was 2.1%.

Consider `O=C(c1ccccc1)c1ccccc1`, for which the growth inhibition in test [1] was 23.9%; in test [2], 2.35%; in test [3], -13.2%; in test [4] it was -16.8%; in test [5], 14.3%; in test [6], 14.1%.
